Experimental data: PubChem BioAssay

These compounds were tested on Neuregulin-1 EGF-like domain (assay: binders of neuregulin-1 EGF-like domain, primary screen, biochemical, small-molecule microarray, 635 nm fluorescence (AID 1081;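 further: binding of the protein to compounds printed on small-molecule microarray slides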)). Details: small-molecule microarray binding, higher = more signal.

Going from C=CCC(OC(C)=O)[C@@H]1[C@@H](N(Cc2cc3ccccc3o2)C(=O)Cc2ccc(OC)cc2)c2cc(OCCCO)ccc2N1C(=O)c1ccc2ccccc2n1 (stereo partly specified) to C=CCC(OC(C)=O)[C@@H]1[C@@H](N(Cc2cccc3ccccc23)C(=O)Cc2ccc(OC)cc2)c2cc(OCCCO)ccc2N1C(=O)c1ccc2ccccc2c1 (stereo partly specified), the composite z-score falls from -0.0159 to -0.805.

Going from C=C(COC)/C(=C/C[C@@H](OC(C)=O)c1ccccc1OCCO)c1cnc2ccccc2c1 to C=C(CCCC)/C(=C/C[C@@H](OC(C)=O)c1ccc(CO)o1)c1cnc2ccccc2c1, the composite z-score rises from 1.13 to 1.28.

Going from Cc1ccc(S[C@]2(C(=O)NCC(F)(F)F)CC(=O)N(Cc3ccccc3C(F)(F)F)[C@@H]2c2ccc(CO)cc2)cc1 to O=C1C[C@@](C(=O)NCc2ccccc2)(c2ccc([N+](=O)[O-])cc2)[C@@H](c2ccc(CO)cc2)N1C1CCCCC1, the composite z-score rises from 0.573 to 1.31.

First: COc1ccc([Si](C)(C)[C@@H]2[C@@H](CC(=O)N(CCO)Cc3ccccc3)O[C@]3(C(=O)N(Cc4ccc(N5C(=O)c6cccc7cccc5c67)cc4)c4ccccc43)[C@H]2C)cc1
Second: C=CCN1C(=O)[C@@]2(O[C@@H](CCn3cc([C@H](O)c4ccccc4)nn3)[C@H]([Si](C)(C)c3ccc(OC)cc3)[C@H]2C)c2cc(N3C(=O)c4cccc5cccc3c45)ccc21
The composite z-score of the first is higher: 0.956 for the first, 0.482 for the second.

Going from COC(=O)[C@@]1(Cc2ccc(OC)cc2)[C@H]2c3cc(C(=O)N(C)C)[nH]c3C[C@H]2CN1C(=O)c1ccccc1 to COC(=O)[C@@]1(Cc2ccccc2)[C@H]2c3cc(C(=O)N(C)C)n(Cc4ccc(C(F)(F)F)nc4)c3C[C@H]2CN1C(=O)c1ccccc1, the composite z-score rises from 0.977 to 1.48.

First: CCOc1cc(C(O)C2C=CC3C(=O)N(c4ccccc4)C(=O)C3N2Nc2ccccc2F)ccc1O (stereo unspecified)
Second: COc1ccc(C(O)C2C=CC3C(=O)N(c4ccccc4)C(=O)C3N2Nc2ccc([N+](=O)[O-])cc2)c2ccccc12 (stereo unspecified)
The composite z-score of the first is higher: 1.37 for the first, 1.27 for the second.

Compared with O=C1O[C@@H](c2ccccc2)[C@@H](c2ccccc2)N2[C@@H](c3ccc(OCCO)cc3)[C@]3(C(=O)Nc4ccc(C#CC5(O)CCCCCC5)cc43)[C@@H](C(=O)O)[C@H]12, COCCOC(=O)N1C(=O)[C@@]2(c3cc(C#CCC(C(=O)OC)C(=O)OC)ccc31)[C@H](C(=O)Nc1nc3ccccc3s1)[C@H]1C(=O)O[C@H](c3ccccc3)[C@H](c3ccccc3)N1[C@@H]2c1ccc(OCCO)cc1 is higher in composite z-score: 1.07 for the first, 1.23 for the second.

Going from COc1ccc(C(=O)Nc2ccc(CN3C(=O)[C@@]4(O[C@@H](CCn5cc(CCO)nn5)[C@H]([Si](C)(C)c5ccc(OC)cc5)[C@H]4C)c4ccccc43)cc2)cc1 to COc1ccc(C(=O)Nc2cccc(CN3C(=O)[C@]4(O[C@H](CC(=O)N5Cc6ccccc6C[C@H]5CO)[C@@H]([Si](C)(C)c5ccc(OC)cc5)[C@@H]4C)c4ccccc43)c2)cc1, the composite z-score falls from 1.16 to 0.762.

Compared with O=C1[C@H]2C=C(I)[C@H](C[C@@H]2OCCCCCCO)[C@@]12CO2, O=C1N(Cc2ccccc2)c2ccccc2C[C@@]12COC(c1ccc(OCCCO)cc1)=N2 is higher in composite z-score: -0.175 for the first, 1.23 for the second.

Going from CCCC#C[Si](O[C@H](CC)c1cn(Cc2ccccc2)nn1)(C(C)C)C(C)C to Cc1ccc(C(C)CC(O)C2C=CC3C(=O)N(C)C(=O)C3N2Nc2ccccc2)o1 (stereo unspecified), the composite z-score rises from 1.02 to 1.09.

Going from CC1CC/C=C\[C@H]2OC34C=CCN(c5ccc6ccccc6c5)C(=O)[C@H]3N(C(C)CO)C(=O)[C@@H]4C2C(=O)O1 (stereo partly specified) to N#Cc1ccc(NN2C(C(O)C3CC=CCC3)C=CC3C(=O)N(c4ccccc4)C(=O)C32)cc1 (stereo unspecified), the composite z-score rises from -0.0133 to 1.29.

Compared with COC(=O)c1cccc([C@H]2OC(=CC(=O)OC(C)C)C[C@@H](c3cccc(C(=O)OC)c3)O2)c1, C=C(CCCC)/C(=C/C[C@H](OC(=O)c1ccncc1)c1ccccc1OCCO)c1cc(C(=O)OC)ccc1OC is lower in composite z-score: 1.12 for the first, 0.787 for the second.

First: COC(=O)[C@@]1(Cc2ccc(F)cc2)[C@H]2c3cc(C(=O)N4CCCC4)n(Cc4cc(F)cc5c4OCOC5)c3C[C@H]2CN1C(=O)c1ccccc1
Second: CCOC(=O)C[C@H]1[C@H](OC(=O)Cc2ccc3c(c2)OCO3)[C@@H](NC(=O)c2ccc3ccccc3n2)c2cc(OCCCO)ccc2N1C(=O)Cc1ccc(OC)cc1
The composite z-score of the first is lower: 0.102 for the first, 0.38 for the second.

First: CC(C)N1C(=O)C[C@@](C(=O)NCCN2CCOCC2)(c2ccc([N+](=O)[O-])cc2)[C@H]1c1ccc(CO)cc1
Second: Cc1ccc(S[C@]2(C(=O)NC(C)C)CC(=O)N(C3CCCCC3)[C@@H]2c2ccc(CO)cc2I)cc1
The composite z-score of the first is lower: 0.851 for the first, 1.33 for the second.

Compared with CC(C)=C1C(=O)C(c2ccccc2)=C2CN3C(=O)N(CCc4ccccc4)C(=O)[C@]3(C)[C@H]21, O=C(NCC(O)CO)[C@@]1(CCS(=O)(=O)c2ccccc2)N=C(c2ccc(OCCCO)cc2)O[C@H]1c1ccccc1 (stereo partly specified) is higher in composite z-score: 1.07 for the first, 1.33 for the second.

Going from C[N+](C)(C)CCCC[C@@H]1NC(=O)[C@@H]2C[C@H](C(=O)NCc3ccc(F)cc3)[C@H](c3ccc(O)cc3)N2C1=O to C=CCOC(=O)[C@H]1[C@@H]2C(=O)O[C@@H](c3ccccc3)[C@@H](c3ccccc3)N2[C@@H](c2ccc(OCCOC(=O)[C@@H]3C[C@@H]4C(=O)N[C@@H](CCCC[N+](C)(C)C)C(=O)N4[C@@H]3c3ccc(O)cc3)cc2)[C@]12C(=O)Nc1ccc(I)cc12, the composite z-score falls from 1.38 to 1.11.

First: CC(C)OC(=O)CC(=O)CC(O)c1cccc([N+](=O)[O-])c1 (stereo unspecified)
Second: Cc1ccc(F)cc1S(=O)(=O)N[C@H]1CCN(Cc2ccc(OC(C)C)cc2)C1
The composite z-score of the first is higher: 0.947 for the first, 0.629 for the second.

First: CCOC(=O)C[C@H]1[C@H](OC(=O)c2ccccc2-c2ccccc2)[C@@H](NC(=O)c2ccc3ccccc3c2)c2cc(OCCCO)ccc2N1C(=O)Cc1ccc(OC)cc1
Second: CCOC(=O)C1=C[C@@H](C(C)(C)C)N(S(=O)(=O)c2ccc(C)cc2)[C@H]1c1ccc(C#N)cc1
The composite z-score of the first is lower: -0.58 for the first, 1.22 for the second.
